# Source: PubChem BioAssay AID449762 (Southern Research Specialized Biocontainment Screening …, 2010)
# Screen size: about 330,000 compounds; about 1,900 (0.58%) were called active. Roughly 4% stayed inconclusive and do not appear here. Not all results are given here. Entries with a potency or affinity are not part of this list. A number with no mark means an inactive call. No stated cut-off is given here; in the data, inconclusive means inhibition above about 70% without an active follow-up result; inactive means below that.
# Assay: M. tuberculosis growth inhibition, HTS (AID 449762);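 further: bacterial growth assessed after seven days of incubation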
# Details: M. tuberculosis H37Rv growth inhibition, 7H9 media; at 25 µM; hits give high values
row,SMILES,inhibition [%]
1,Cc1cc(C(=O)NCC(=O)OCC(=O)Nc2ccc(OC(F)F)cc2)ccc1[N+](=O)[O-],-2.28
2,CC(C)NC(=O)[C@@H]1CSC2c3ccccc3C(=O)N21 (stereo partly specified),-1.97
3,O=C(C[C@@H]1C/C=C\CCCC(=O)OC[C@@H]2CCCN2C1=O)N[C@H](CO)Cc1ccccc1,7.5
4,Cc1cc(SCC(=O)NCCN2C(=O)CSC2=O)nc2c(C)cccc12,4.1
5,Cc1cccc2c1-c1sc(C(=O)Nc3cccc([N+](=O)[O-])c3C)cc1CO2,-9.42
6,Cc1cccc(NC(=O)c2cc3c(s2)-c2c(C)cccc2OC3)n1,0.14
7,Cc1cccc(OCCCC(=O)Nc2nccs2)c1C,8.02
8,O=C(c1sccc1-c1ccccc1)N1CCN(S(=O)(=O)c2ccccc2)CC1,-22.5
9,COCCNc1nc(SCC(=O)N2CCN(c3ccccc3OC)CC2)nc2ccccc12,-10.5
10,COc1ccc2c3n([n+]([O-])c2c1)CCN=C3c1ccc(C)cc1,17
11,[O-][n+]1c2ccccc2c2n1CCN=C2c1ccc(Cl)cc1,0.84
12,O=C(O)c1ccc(Cn2ccc3ccccc32)o1,2
13,CC1=C(C(=O)Nc2ccccc2)C(c2ccco2)C(C#N)=C(SCC(=O)Nc2cccc(C)c2C)N1 (stereo unspecified),-1.31
14,CC(=O)C1=C(C)NC(SCC(=O)c2ccc(Cl)cc2)=C(C#N)C1c1ccco1 (stereo unspecified),2.1
15,CCOc1ccccc1NC(=O)CSC1=C(C#N)C(c2ccco2)C(C(=O)Nc2nc3ccccc3s2)=C(C)N1 (stereo unspecified),49.6
16,CC(=O)C1=C(C)NC(SCC(N)=O)=C(C#N)C1c1ccco1 (stereo unspecified),-6.56
17,CCOc1ccccc1CN1CCN(CC2CC2)CC1CCO (stereo unspecified),-1.16
18,COCCCNC(=O)CC(NCCCOC)C(=O)O (stereo unspecified),0.77
19,COC(=O)c1ccc(NS(=O)(=O)N(C)C)cc1,-1.07
20,Nc1c(N(CCC2=CCCCC2)C(=O)c2ccco2)c(=O)[nH]c(=O)n1Cc1ccccc1,9.03
21,Cc1ccc(C(=O)N(CCC2=CCCCC2)c2c(N)n(Cc3ccccc3)c(=O)[nH]c2=O)o1,6.47
22,CS(=O)(=O)c1ccc(Cl)c(NC(=O)COC(=O)CCN=C2NS(=O)(=O)c3ccccc32)c1,-3.06
23,O=C(CCl)NN1C(=O)NC(c2ccccc2)(c2ccccc2)C1=O,2.88

row,SMILES,inhibition [%]
1,Cc1ccc(S(=O)(=O)NCC(=O)OCc2cc(=O)oc3cc(C)ccc23)cc1,-1.73
2,O=C(NC(=S)Nc1ccc2[nH]c(=O)[nH]c2c1)c1ccccc1F,-4.55
3,Clc1ccc2c(c1)C(OC1CN3CCC1CC3)c1ccccc1CS2 (stereo unspecified),9.17
4,Brc1ccc2c(c1)C(C1=NCCN1)c1ccccc1CS2 (stereo unspecified),0.75
5,CN(C)/N=C/c1c(O)ccc2ccccc12,27.8
6,NC(=S)N/N=C/c1c(O)ccc2ccccc12,-0.33
7,CCCN(CCC)C(=O)c1ccc2nc(-c3ccc(OC)c(OC)c3)c(-c3ccc(OC)c(OC)c3)nc2c1,-2.59
8,CC1CCCN(C(=O)Cc2cccc3ccccc23)C1 (stereo unspecified),7.05
9,CCN(c1ccccc1)S(=O)(=O)c1cccc(C(=O)Nc2ccc(C)cn2)c1,-11.7
10,COc1cccc(-c2cccc(NC(=O)C3CCN(C4CCOCC4)CC3)c2)c1,6.63
11,O=C1C2C(C(=O)N1/N=C/c1ccc(N3CCCCC3)o1)C1C=CC2C12CC2 (stereo unspecified),6.38
12,Cc1ccc(/C=N/N2C(=O)C3C(C2=O)C2C=CC3C23CC3)o1 (stereo unspecified),-4.61
13,CC(C)(C)n1nnnc1C(c1ccc(Cl)cc1)N1CCCc2ccccc21 (stereo unspecified),-4.81
14,N#C/C(=N\Nc1ccc(Cl)cc1)C(N)=S,59.5
15,N#C/C(=N\Nc1ccccc1)C(N)=S,2.54
16,Cn1c(NN=O)nc2ccccc21,0.37
17,Cc1ccc(C)c(N=Nc2nc3ccccc3n2C)c1,-4.4
18,CCCCCc1ccc(-c2cn(CN3C(=O)c4ccccc4C3=O)nn2)cc1,-0.74
19,COC(=O)c1cc(COC(=O)c2ccc3ccccc3n2)oc1C,5.66
20,O=C(Cc1ccc([N+](=O)[O-])cc1)Nc1ccc(Cl)cc1,-3.64
21,CCc1cccc(NC(=O)Cc2ccc([N+](=O)[O-])cc2)c1,-1.32
22,Fc1ccc(CSc2ccc3nnc(-c4cccnc4)n3n2)cc1,-5.63
23,Cn1c(-c2ccc(=O)[nH]c2)nc2ccccc21,-2.91

row,SMILES,inhibition [%]
1,COC(=O)CC(NC(=O)c1ccco1)c1cccc2ccccc12 (stereo unspecified),-11
2,C[C@]12CC[C@@H]3c4ccc(O)cc4CC[C@H]3[C@@H]1CC[C@@H]2OC(=O)CCC(=O)O,5.59
3,CC(=O)O[C@H]1CC[C@H]2[C@@H]3CCc4cc(O)ccc4[C@H]3CC[C@]12C,3.79
4,COc1ccc(/C=N/NC(=O)c2nonc2C)cc1,5.08
5,COc1ccc(CCNC(=O)CSc2nn(-c3ccccc3)c(=S)s2)cc1,-1.49
6,COc1ccc(C(=O)N(Cc2ccco2)C(C(=O)NC2CCCC2)c2ccc(O)cc2)cc1OC (stereo unspecified),-4.43
7,O=C(NC1CCCCC1)C(c1ccc2ncccc2c1)N(Cc1ccc2c(c1)OCO2)C(=O)c1cccs1 (stereo unspecified),7
8,COc1cc(C(=O)Nc2ccc3nc4n(c(=O)c3c2)CCCC4)ccc1Br,0.83
9,O=[N+]([O-])c1ccc(CN2CCCCCC2)s1,-2.04
10,O=[N+]([O-])c1ccc(N2CCN(Cc3ccccc3)CC2)s1,62.1
11,CC(=O)N(CC1CCCO1)c1nnc(-c2cnccn2)s1 (stereo unspecified),-7.32
12,CCOC(=O)C[N+](C)(C)CCOC1CC2CCC1(C)C2(C)C (stereo unspecified),0.01
13,CCCOC(=O)C[N+](C)(C)CCOC1CC2CCC1(C)C2(C)C (stereo unspecified),-2.27
14,CCN(CC)c1ccc(C=NCCNS(=O)(=O)c2ccc(C)cc2)cc1,-5.21
15,CCOc1cc(/C=C2\COc3ccccc3C2=O)ccc1OCC(=O)N(C)C,36.2
16,CCOc1cc(/C=N/Nc2nc3ccccc3[nH]2)cc(Br)c1OCC(=O)N(C)C,54.1
17,Nn1c(SCC(=O)Nc2ccccc2)nnc1C1CCCCC1,-4.13
18,CCO[C@H]1OC(C(=O)NC2CC2)=C[C@@H](c2csc3ccccc23)[C@@H]1CCCO,2.79
19,O=C(CC1C(=O)NCCN1Cc1c(F)cccc1Cl)NC1CCCC1 (stereo unspecified),-8.1
20,O=[N+]([O-])c1cc(Cl)ccc1N1CCN(c2cccc(C(F)(F)F)c2)CC1,12
21,CN(C)CCCN(C(=O)c1ccc(S(=O)(=O)N2CCc3ccccc32)cc1)c1nc2ccc(Cl)cc2s1,6.05
22,CN(C)CCCN(C(=O)c1ccc(S(=O)(=O)N2CCc3ccccc32)cc1)c1nc2ccc(F)cc2s1,2.5
23,COc1ccccc1NC(=S)N(Cc1ccc(C(=O)O)cc1)Cc1ccc(OC)c(OC)c1,1.31

row,SMILES,inhibition [%]
1,O=C(NCc1n[nH]c(=S)n1-c1ccc(F)cc1)c1ccc(S(=O)(=O)N2CCCCC2)cc1,0.39
2,CCCNC(=O)c1ccc(Cn2cc(-c3ccc(OC)cc3)nc2C(C)N)cc1 (stereo unspecified),-9.06
3,Cc1ccc(CNC(=O)c2ccc(Cn3cc(-c4ccc(C)cc4)nc3-c3ccncc3)cc2)cc1,8.49
4,O=C(NCCc1ccccc1Cl)C1CCC(=O)N(C2CCCCCC2)C1 (stereo unspecified),4.37
5,COc1cc(OC)cc(C(=O)NCCSC2CCCCC2)c1,1.7
6,C=CCc1ccccc1OCC(O)CN1CCN(c2ccc(C)cc2)CC1 (stereo unspecified),8.24
7,COC(=O)c1ccccc1C(=O)N(Cc1cccnc1)CC1CCCN(C2CCCCC2)C1 (stereo unspecified),2.83
8,O=C(c1cc2ccccc2[nH]1)N(Cc1cccnc1)CC1CCCN(C2CCCCC2)C1 (stereo unspecified),58
9,CCN(C(=O)c1ccccc1F)c1nc(-c2ccc(OC)cc2)cs1,5.39
10,CCOC(=O)CCc1c(C)c2ccc(OCC(=O)OC(C)C)cc2oc1=O,26.9
11,CCc1c(C)c2ccc(OCC(N)=O)cc2oc1=O,4.28
12,COCCCNc1nc2cc(OC)c(OC)cc2c2nc(-c3ccccc3)nn12,13
13,CCN(CC)CCCNc1nc2ccccc2c2nc(-c3ccncc3)nn12,-0.63
14,CCCCCCCCCCCC(=O)N1CC(=O)NC(=O)C1,-0.85
15,CC(C)CCN1CC(=O)N2[C@@H](Cc3c([nH]c4ccccc34)C2(C)C)C1=O,1.66
16,c1ccc(Oc2nc(-c3cccnc3)nc3ccccc23)cc1,13.2
17,Cc1ccc(Oc2nc(-c3cccnc3)nc3ccccc23)c([N+](=O)[O-])n1,3.26
18,Cc1cc(=O)oc2cc(OCC(=O)N3CCN(C(C)c4ccccc4)CC3)c(Cl)cc12 (stereo unspecified),-5.58
19,CCC(C)N1CCN(C(=O)Cc2ccccc2)CC1 (stereo unspecified),4.3
20,Cc1ccc(NC(=O)CN(C)C(=O)c2cccc(S(=O)(=O)NCc3ccccc3)c2)cc1,2.27
21,CCOc1ccc(CCNC(=O)c2ccc(CS(=O)Cc3ccc(Cl)cc3)o2)cc1 (stereo unspecified),-1.24
22,O=C(NCCc1ccccc1)c1ccc(CS(=O)Cc2ccc(Cl)cc2)o1 (stereo unspecified),3.87
